Experiment in all cases: PBM; 200 nM protein, PBS
Conditions in all cases: dsDNA, one strand shown

In assay [1] the target is HESX1 (Homo sapiens, UniProt Q9UBX0 95-180, R165K).
Assay [2] concerns the target HESX1 (Homo sapiens, UniProt Q9UBX0 95-180).
The target in assay [3] is MSX2 (Homo sapiens, UniProt P35548 130-214, R199I).
In assay [4] the target is HESX1 (Homo sapiens, UniProt Q9UBX0 95-180, R109Q).
For assay [5], the target named is HESX1 (Homo sapiens, UniProt Q9UBX0 95-180, P111T).
The target in assay [6] is MSX2 (Homo sapiens, UniProt P35548 130-214, F161Y).
Chain of MSX2 (Homo sapiens, UniProt P35548 130-214, F161Y) (P35548 130-214 F161Y): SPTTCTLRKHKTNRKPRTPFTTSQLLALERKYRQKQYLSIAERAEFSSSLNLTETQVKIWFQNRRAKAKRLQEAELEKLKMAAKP
Assay [7] addresses HESX1 (Homo sapiens, UniProt Q9UBX0 95-180, F115L).
Assay [8] deals with ALX4 (Homo sapiens, UniProt Q9H161 200-286).
Chain of ALX4 (Homo sapiens, UniProt Q9H161 200-286) (Q9H161 200-286): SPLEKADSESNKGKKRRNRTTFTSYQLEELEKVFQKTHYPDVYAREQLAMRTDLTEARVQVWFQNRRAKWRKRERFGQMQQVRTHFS
Assay [9] has as its target ALX4 (Homo sapiens, UniProt Q9H161 200-286, Q225E).
Assay [10] concerns the target ALX1 (Homo sapiens, UniProt Q15699 118-204, L144V).
For assay [11], the target named is ALX1 (Homo sapiens, UniProt Q15699 118-204, L144R).
Chain of ALX1 (Homo sapiens, UniProt Q15699 118-204, L144R) (Q15699 118-204 L144R): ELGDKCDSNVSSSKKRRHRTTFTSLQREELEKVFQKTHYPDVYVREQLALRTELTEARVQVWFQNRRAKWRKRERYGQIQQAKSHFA
For assay [12], the target named is ALX1 (Homo sapiens, UniProt Q15699 118-204).
Chain of ALX1 (Homo sapiens, UniProt Q15699 118-204) (Q15699 118-204): as the sequence (Q15699 118-204 L144R) above, with R27L counted along it

Chain of HESX1 (Homo sapiens, UniProt Q9UBX0 95-180) (Q9UBX0 95-180): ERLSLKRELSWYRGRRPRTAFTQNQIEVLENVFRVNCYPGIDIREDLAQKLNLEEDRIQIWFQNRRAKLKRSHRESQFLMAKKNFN
Chain of HESX1 (Homo sapiens, UniProt Q9UBX0 95-180, F115L) (Q9UBX0 95-180 F115L): as the sequence (Q9UBX0 95-180) above, with F21L counted along it
Chain of HESX1 (Homo sapiens, UniProt Q9UBX0 95-180, R165K) (Q9UBX0 95-180 R165K): as the sequence (Q9UBX0 95-180) above, with R71K counted along it
Chain of ALX4 (Homo sapiens, UniProt Q9H161 200-286, Q225E) (Q9H161 200-286 Q225E): as the sequence (Q9H161 200-286) above, with Q26E counted along it
Chain of HESX1 (Homo sapiens, UniProt Q9UBX0 95-180, P111T) (Q9UBX0 95-180 P111T): as the sequence (Q9UBX0 95-180) above, with P17T counted along it
Chain of HESX1 (Homo sapiens, UniProt Q9UBX0 95-180, R109Q) (Q9UBX0 95-180 R109Q): as the sequence (Q9UBX0 95-180) above, with R15Q counted along it
Chain of ALX1 (Homo sapiens, UniProt Q15699 118-204, L144V) (Q15699 118-204 L144V): as the sequence (Q15699 118-204 L144R) above, with R27V counted along it
Chain of MSX2 (Homo sapiens, UniProt P35548 130-214, R199I) (P35548 130-214 R199I): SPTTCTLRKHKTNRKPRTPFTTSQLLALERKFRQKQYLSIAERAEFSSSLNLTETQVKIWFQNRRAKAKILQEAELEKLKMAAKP

TAATTGTA: the binding signal in [1] is 11.4 upbm affinity estimate (log intensity, higher = more binding, comparable within an allelic series); in [2] it was 11.8 upbm affinity estimate (log intensity, higher = more binding, comparable within an allelic series); in [3], 12.5 upbm affinity estimate (log intensity, higher = more binding, comparable within an allelic series); in [4] it was 8.46 upbm affinity estimate (log intensity, higher = more binding, comparable within an allelic series); in assay [5], 10.1 upbm affinity estimate (log intensity, higher = more binding, comparable within an allelic series); in assay [6] it was 13.3 upbm affinity estimate (log intensity, higher = more binding, comparable within an allelic series). For the same sequence, in assay [7], the binding signal was 7.75 upbm affinity estimate (log intensity, higher = more binding, comparable within an allelic series).

Consider TATGGTAA, for which the binding signal in assay [1] was 7.45 upbm affinity estimate (log intensity, higher = more binding, comparable within an allelic series); in [2], 7.53 upbm affinity estimate (log intensity, higher = more binding, comparable within an allelic series).

GAGTCGCC: the binding signal in [1] is 6.49 upbm affinity estimate (log intensity, higher = more binding, comparable within an allelic series); in [8], 8.18 upbm affinity estimate (log intensity, higher = more binding, comparable within an allelic series); in assay [9], 8.37 upbm affinity estimate (log intensity, higher = more binding, comparable within an allelic series); in assay [2], 6.48 upbm affinity estimate (log intensity, higher = more binding, comparable within an allelic series); in assay [4], 6.47 upbm affinity estimate (log intensity, higher = more binding, comparable within an allelic series); in assay [5], 6.56 upbm affinity estimate (log intensity, higher = more binding, comparable within an allelic series). Also, the binding signal in assay [7] was 6.36 upbm affinity estimate (log intensity, higher = more binding, comparable within an allelic series).

As for CACGGCGG, the binding signal in assay [1] is 6.53 upbm affinity estimate (log intensity, higher = more binding, comparable within an allelic series); in [2], 6.43 upbm affinity estimate (log intensity, higher = more binding, comparable within an allelic series); in [4] it was 6.49 upbm affinity estimate (log intensity, higher = more binding, comparable within an allelic series); in assay [5] it was 6.56 upbm affinity estimate (log intensity, higher = more binding, comparable within an allelic series); in [7], 6.49 upbm affinity estimate (log intensity, higher = more binding, comparable within an allelic series).

Consider AGAGGCAC, for which the binding signal in assay [1] is 6.29 upbm affinity estimate (log intensity, higher = more binding, comparable within an allelic series); in [8], 8.1 upbm affinity estimate (log intensity, higher = more binding, comparable within an allelic series); in [9] it was 8.02 upbm affinity estimate (log intensity, higher = more binding, comparable within an allelic series); in assay [2] it was 6.48 upbm affinity estimate (log intensity, higher = more binding, comparable within an allelic series); in assay [4], 6.44 upbm affinity estimate (log intensity, higher = more binding, comparable within an allelic series); in [5], 6.5 upbm affinity estimate (log intensity, higher = more binding, comparable within an allelic series). Moreover, the binding signal in assay [7] was 6.64 upbm affinity estimate (log intensity, higher = more binding, comparable within an allelic series).

AAGCTGGC: the binding signal in [1] was 6.31 upbm affinity estimate (log intensity, higher = more binding, comparable within an allelic series); in assay [2], 6.21 upbm affinity estimate (log intensity, higher = more binding, comparable within an allelic series); in assay [4], 6.45 upbm affinity estimate (log intensity, higher = more binding, comparable within an allelic series); in assay [5] it was 6.39 upbm affinity estimate (log intensity, higher = more binding, comparable within an allelic series); in assay [7] it was 6.51 upbm affinity estimate (log intensity, higher = more binding, comparable within an allelic series).

Turning to CCGCCGAG, the binding signal in assay [1] was 6.43 upbm affinity estimate (log intensity, higher = more binding, comparable within an allelic series); in assay [2] it was 6.32 upbm affinity estimate (log intensity, higher = more binding, comparable within an allelic series); in assay [4], 6.49 upbm affinity estimate (log intensity, higher = more binding, comparable within an allelic series); in [5], 6.43 upbm affinity estimate (log intensity, higher = more binding, comparable within an allelic series); in assay [7], 6.38 upbm affinity estimate (log intensity, higher = more binding, comparable within an allelic series).

Consider CCCAGTGC, for which the binding signal in assay [1] was 6.38 upbm affinity estimate (log intensity, higher = more binding, comparable within an allelic series); in [8] it was 8 upbm affinity estimate (log intensity, higher = more binding, comparable within an allelic series); in assay [9] it was 8.11 upbm affinity estimate (log intensity, higher = more binding, comparable within an allelic series); in assay [2], 6.3 upbm affinity estimate (log intensity, higher = more binding, comparable within an allelic series); in assay [4] it was 6.56 upbm affinity estimate (log intensity, higher = more binding, comparable within an allelic series); in assay [5], 6.45 upbm affinity estimate (log intensity, higher = more binding, comparable within an allelic series). For the same sequence, the binding signal in assay [7] is 6.56 upbm affinity estimate (log intensity, higher = more binding, comparable within an allelic series).

As for AGAGCTCT, the binding signal in [1] is 6.34 upbm affinity estimate (log intensity, higher = more binding, comparable within an allelic series); in [2], 6.42 upbm affinity estimate (log intensity, higher = more binding, comparable within an allelic series); in assay [10], 6.52 upbm affinity estimate (log intensity, higher = more binding, comparable within an allelic series); in [11], 6.57 upbm affinity estimate (log intensity, higher = more binding, comparable within an allelic series); in assay [4], 6.48 upbm affinity estimate (log intensity, higher = more binding, comparable within an allelic series); in [5] it was 6.53 upbm affinity estimate (log intensity, higher = more binding, comparable within an allelic series). Further, the binding signal in assay [7] is 6.38 upbm affinity estimate (log intensity, higher = more binding, comparable within an allelic series); in [12] it was 6.26 upbm affinity estimate (log intensity, higher = more binding, comparable within an allelic series).

In the case of AGGTGGCC, the binding signal in assay [1] is 6.42 upbm affinity estimate (log intensity, higher = more binding, comparable within an allelic series); in assay [2], 6.42 upbm affinity estimate (log intensity, higher = more binding, comparable within an allelic series); in [4] it was 6.5 upbm affinity estimate (log intensity, higher = more binding, comparable within an allelic series); in assay [5] it was 6.47 upbm affinity estimate (log intensity, higher = more binding, comparable within an allelic series); in [7] it was 6.46 upbm affinity estimate (log intensity, higher = more binding, comparable within an allelic series).

Regarding AAGGGCAC, the binding signal in [1] was 6.53 upbm affinity estimate (log intensity, higher = more binding, comparable within an allelic series); in assay [2], 6.41 upbm affinity estimate (log intensity, higher = more binding, comparable within an allelic series); in assay [4] it was 6.62 upbm affinity estimate (log intensity, higher = more binding, comparable within an allelic series); in [5], 6.56 upbm affinity estimate (log intensity, higher = more binding, comparable within an allelic series); in assay [7] it was 6.62 upbm affinity estimate (log intensity, higher = more binding, comparable within an allelic series).

With CTGCCAGC, the binding signal in assay [1] is 6.31 upbm affinity estimate (log intensity, higher = more binding, comparable within an allelic series); in [2], 6.34 upbm affinity estimate (log intensity, higher = more binding, comparable within an allelic series); in assay [4], 6.43 upbm affinity estimate (log intensity, higher = more binding, comparable within an allelic series); in assay [5], 6.51 upbm affinity estimate (log intensity, higher = more binding, comparable within an allelic series); in assay [7] it was 6.4 upbm affinity estimate (log intensity, higher = more binding, comparable within an allelic series).

The record behind these values is PMC11006913.
